# Records with an inconclusive call do not appear. Activity calls are given as the source filed them.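 The calls were made as follows, unless noted: active = aptamer binding inhibition above 30%, about 3 SD of noise from non-fluorescent compounds; inactive = inhibition at or below 30%.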
# Assays:
# [1] = rapamycin-like changes in RPL19A-GFP expression – cell-based, S. cerevisiae, multiplex flow cytometry, primary screen (AID 1862; in the data active = percent of DMSO control GFP below about 86%;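 also: lower values mimic rapamycin by blocking the RPL19A rise seen in DMSO cells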); conditions: S. cerevisiae RPL19A-GFP strain, flow cytometry fluorescence, 3 h; at 10 µM; stronger effect = lower value
# [2] = TOR pathway GLN3 branch reporter MEP2-GFP changes – S. cerevisiae, multiplex flow cytometry, primary screen (AID 1867;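 active = GFP response, as percent of the DMSO control, above the screen-wide mean plus 3 SD, about 139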;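 also: median GFP channel fluorescence of barcode-gated MEP2-GFP cells measured by flow cytometry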); conditions: S. cerevisiae MEP2-GFP strain, 3 h, at 10 µM, stronger effect = higher value, 100% means same as DMSO wells
# [3] = TOR pathway RTG branch CIT2 reporter changes – S. cerevisiae, GFP fusion, multiplex flow cytometry, primary screen (AID 1870;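 active = percent response above a set limit, the screen-wide mean plus 3 SD, cut at about 130% in these data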;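 also: barcoded CIT2-GFP strain pooled with four other GFP strains with rapamycin as positive control; median GFP fluorescence per well over plate mean of DMSO wells so 100% = DMSO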); conditions: S. cerevisiae CIT2-GFP expression, 3 h, at 10 µM, stronger effect = higher value
# [4] = TOR pathway LAP4-GFP level changes – S. cerevisiae, multiplex flow cytometry, primary screen (AID 1873;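 active = GFP signal, as percent of the solvent control, above the screen mean plus 3 SD, about 149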); conditions: S. cerevisiae LAP4-GFP expression, 3 h, at 10 µM, stronger effect = higher value
# [5] = yeast AGP1-GFP level changes, GLN3 branch – cell-based, multiplex flow cytometry, S. cerevisiae, primary screen (AID 1887;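 active = GFP signal above the screen-wide mean plus 3 SD, that is over about 124.5% of the solvent control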;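 also: AGP1-GFP fusion strain of S. cerevisiae within a five-strain barcoded multiplex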); conditions: 3 h, at 10 µM, stronger effect = higher value
# [6] = reduced mouse 2C T cell binding to pMHC/ICAM-1 vesicles – MLPCN validation set, flow cytometry, LFA-1/ICAM-1 modulator project, pilot screen (AID 2523;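 active = response below a set limit, under 55% cells CD8-positive and vesicle-bound, and CD8 cells' 90th-percentile brightness under 279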;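 as to vesicle binding response: mean PE anti-B7-1 fluorescence of CD8+ cells relative to row control; 100% = QL9-loaded vesicles with DMSO vehicle in the same plate row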); conditions: 2C mouse CD8+ T cells, at 7 µM, stronger effect = lower value; double positive events: measured here: CD8+/vesicle+ event percentage
# [7] = target: Integrin beta-1 (Homo sapiens) + Integrin alpha-4 (Homo sapiens) (UniProt P13612+P05556); assay: alpha4beta1 integrin LIBS antibody binding reduction – U937 cells, HUTS-21 mAb, flow cytometry, validation set, VLA-4 allosteric modulator project, pilot screen (AID 2674;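 active = inhibition above 50%, about 3 SD of the validation set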;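 also: antibody binding induced by the VLA-4 ligand LDV present at three times its Kd; 0% = LDV ligand with antibody and no compound and 100% = antibody without LDV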); conditions: HUTS-21 LIBS mAb binding, at 6.7 µM, stronger effect = higher value, binding induced by LDV ligand
# Integrin beta-1 (Homo sapiens) + Integrin alpha-4 (Homo sapiens), sequence (P05556 whole entry, looked up): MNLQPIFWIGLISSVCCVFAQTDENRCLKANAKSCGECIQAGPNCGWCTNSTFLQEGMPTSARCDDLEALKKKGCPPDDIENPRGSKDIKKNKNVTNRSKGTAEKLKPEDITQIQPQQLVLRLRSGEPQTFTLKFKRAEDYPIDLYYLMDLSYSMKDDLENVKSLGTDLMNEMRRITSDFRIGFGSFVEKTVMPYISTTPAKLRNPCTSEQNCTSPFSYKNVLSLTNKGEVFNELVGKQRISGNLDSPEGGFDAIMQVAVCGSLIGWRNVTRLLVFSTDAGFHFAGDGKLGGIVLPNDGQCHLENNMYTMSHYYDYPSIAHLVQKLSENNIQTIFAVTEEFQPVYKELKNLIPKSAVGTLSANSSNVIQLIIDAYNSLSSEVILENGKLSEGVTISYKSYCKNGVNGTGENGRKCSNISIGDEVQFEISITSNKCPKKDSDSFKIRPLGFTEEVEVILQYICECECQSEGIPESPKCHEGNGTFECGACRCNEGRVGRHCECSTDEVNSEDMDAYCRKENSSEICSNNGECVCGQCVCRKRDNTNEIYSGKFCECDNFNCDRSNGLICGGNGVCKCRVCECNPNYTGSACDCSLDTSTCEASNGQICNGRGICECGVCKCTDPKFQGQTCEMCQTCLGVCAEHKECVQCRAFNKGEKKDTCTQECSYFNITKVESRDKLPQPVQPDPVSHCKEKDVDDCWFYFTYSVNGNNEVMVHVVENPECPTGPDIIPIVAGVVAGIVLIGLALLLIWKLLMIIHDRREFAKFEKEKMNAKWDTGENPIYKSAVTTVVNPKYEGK
# Integrin beta-1 (Homo sapiens) + Integrin alpha-4 (Homo sapiens), sequence (P13612 whole entry, looked up): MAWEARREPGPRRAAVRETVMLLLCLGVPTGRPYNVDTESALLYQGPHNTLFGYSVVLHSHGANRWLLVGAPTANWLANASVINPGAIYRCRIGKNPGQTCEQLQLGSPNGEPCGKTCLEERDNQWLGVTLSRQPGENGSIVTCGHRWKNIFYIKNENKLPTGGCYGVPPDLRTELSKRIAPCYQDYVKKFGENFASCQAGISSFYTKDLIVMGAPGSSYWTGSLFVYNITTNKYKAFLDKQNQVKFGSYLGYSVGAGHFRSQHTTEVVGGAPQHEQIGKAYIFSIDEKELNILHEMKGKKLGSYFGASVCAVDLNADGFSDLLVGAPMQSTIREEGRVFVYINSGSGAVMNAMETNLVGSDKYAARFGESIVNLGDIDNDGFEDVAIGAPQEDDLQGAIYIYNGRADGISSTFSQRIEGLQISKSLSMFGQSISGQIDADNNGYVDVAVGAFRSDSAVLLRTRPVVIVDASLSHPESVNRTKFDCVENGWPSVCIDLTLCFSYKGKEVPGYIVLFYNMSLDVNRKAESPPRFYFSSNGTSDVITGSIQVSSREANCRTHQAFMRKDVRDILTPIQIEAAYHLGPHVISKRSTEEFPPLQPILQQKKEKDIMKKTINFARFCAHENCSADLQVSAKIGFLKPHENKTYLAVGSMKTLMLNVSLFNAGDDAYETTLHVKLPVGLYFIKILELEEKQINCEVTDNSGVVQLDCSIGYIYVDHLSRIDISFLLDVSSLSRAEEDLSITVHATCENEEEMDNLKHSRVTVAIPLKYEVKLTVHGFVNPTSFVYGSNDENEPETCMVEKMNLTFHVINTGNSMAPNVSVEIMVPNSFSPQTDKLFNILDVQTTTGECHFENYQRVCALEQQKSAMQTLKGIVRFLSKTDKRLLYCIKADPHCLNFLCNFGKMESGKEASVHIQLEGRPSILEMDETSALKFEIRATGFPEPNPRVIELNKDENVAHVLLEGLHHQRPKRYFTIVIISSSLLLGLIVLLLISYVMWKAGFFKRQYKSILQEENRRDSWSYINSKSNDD
# [8] = calorie-restriction mimetic ROS inhibitors, yeast – validation compound set, pilot screen (AID 2706;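 active = superoxide response below 65% of plate, a cut near 3 SD across the whole screen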;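 also: yeast exposed to compound for one week at 30 degrees C before staining; 100% = mean of all compound wells on the same plate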); conditions: S. cerevisiae aging, superoxide DHE fluorescence; at 10 µM; stronger effect = lower value
# [9] = target: Beta-adrenergic receptor kinase 1 (Homo sapiens) (UniProt P25098); assay: GRK2 binders displacing RNA aptamer, biochemical, validation, human GRK2, bead flow cytometry (AID 488806); conditions: bead-bound GRK2, FAM-aptamer displacement, at 10 µM, stronger effect = higher value
# Beta-adrenergic receptor kinase 1 (Homo sapiens), sequence (P25098 whole entry, looked up): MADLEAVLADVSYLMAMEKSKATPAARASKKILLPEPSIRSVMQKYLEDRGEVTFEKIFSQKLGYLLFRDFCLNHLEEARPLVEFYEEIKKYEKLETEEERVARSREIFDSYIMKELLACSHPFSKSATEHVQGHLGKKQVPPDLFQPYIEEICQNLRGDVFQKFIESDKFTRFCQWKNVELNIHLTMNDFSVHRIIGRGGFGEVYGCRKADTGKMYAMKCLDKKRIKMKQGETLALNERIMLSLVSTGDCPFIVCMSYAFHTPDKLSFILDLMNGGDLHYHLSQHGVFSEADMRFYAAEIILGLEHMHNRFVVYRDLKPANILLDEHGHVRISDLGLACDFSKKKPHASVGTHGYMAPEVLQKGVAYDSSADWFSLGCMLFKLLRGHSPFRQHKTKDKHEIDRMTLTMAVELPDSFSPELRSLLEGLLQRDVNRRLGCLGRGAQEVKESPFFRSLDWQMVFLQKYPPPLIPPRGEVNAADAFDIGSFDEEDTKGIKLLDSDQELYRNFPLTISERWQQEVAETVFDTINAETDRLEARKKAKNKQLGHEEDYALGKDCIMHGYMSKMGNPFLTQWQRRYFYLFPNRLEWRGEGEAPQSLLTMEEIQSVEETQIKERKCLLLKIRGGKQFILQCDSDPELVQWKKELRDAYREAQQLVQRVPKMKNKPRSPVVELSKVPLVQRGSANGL
# [10] = target: Beta-2 adrenergic receptor (Homo sapiens) (UniProt P07550); assay: agonist-induced loss of surface beta2AR – cell-based, FAP fluorogen, flow cytometry, validation set, pilot screen (AID 504459;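 active = percent response above 42, roughly 3 SD of non-fluorescent test compounds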;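 also: agonist-driven loss of surface beta2AR via internalization measured by FAP dye flow cytometry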); conditions: Am2.2-beta2AR cells, at 10 µM, stronger effect = higher value
# Beta-2 adrenergic receptor (Homo sapiens), sequence (P07550 whole entry, looked up): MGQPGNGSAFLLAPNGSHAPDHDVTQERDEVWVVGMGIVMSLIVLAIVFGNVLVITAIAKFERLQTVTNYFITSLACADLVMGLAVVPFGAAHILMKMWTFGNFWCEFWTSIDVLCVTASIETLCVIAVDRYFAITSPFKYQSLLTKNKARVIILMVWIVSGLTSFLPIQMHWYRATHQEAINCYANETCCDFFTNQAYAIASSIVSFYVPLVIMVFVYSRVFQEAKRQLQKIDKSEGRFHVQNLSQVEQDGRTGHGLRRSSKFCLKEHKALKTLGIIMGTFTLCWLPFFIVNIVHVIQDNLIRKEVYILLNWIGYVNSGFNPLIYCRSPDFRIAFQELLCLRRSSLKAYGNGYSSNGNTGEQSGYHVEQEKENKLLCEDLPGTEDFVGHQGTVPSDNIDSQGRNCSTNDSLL
# [11] = target: AP-2 complex subunit beta (Homo sapiens) (UniProt P63010); assay: beta-arrestin/AP2 interaction blockers – biochemical, validation set, GST-AP2 beads, flow cytometry, pilot screen (AID 504541;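 active = inhibition above 54%, about 3 SD of non-fluorescent compounds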;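 also: AP2 carries R879A mutation and is captured from E. coli lysate; bead-bound FITC arrestin peptide fluorescence measuring arrestin peptide binding to AP2; 0% = DMSO wells and 100% = excess unlabeled arrestin peptide control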); conditions: FITC arrestin peptide, at 10 µM, stronger effect = higher value, AP2 beta2 appendage fragment, R879A mutant
# AP-2 complex subunit beta (Homo sapiens), sequence (P63010 whole entry, looked up, the tested form may be a part, one chain of several): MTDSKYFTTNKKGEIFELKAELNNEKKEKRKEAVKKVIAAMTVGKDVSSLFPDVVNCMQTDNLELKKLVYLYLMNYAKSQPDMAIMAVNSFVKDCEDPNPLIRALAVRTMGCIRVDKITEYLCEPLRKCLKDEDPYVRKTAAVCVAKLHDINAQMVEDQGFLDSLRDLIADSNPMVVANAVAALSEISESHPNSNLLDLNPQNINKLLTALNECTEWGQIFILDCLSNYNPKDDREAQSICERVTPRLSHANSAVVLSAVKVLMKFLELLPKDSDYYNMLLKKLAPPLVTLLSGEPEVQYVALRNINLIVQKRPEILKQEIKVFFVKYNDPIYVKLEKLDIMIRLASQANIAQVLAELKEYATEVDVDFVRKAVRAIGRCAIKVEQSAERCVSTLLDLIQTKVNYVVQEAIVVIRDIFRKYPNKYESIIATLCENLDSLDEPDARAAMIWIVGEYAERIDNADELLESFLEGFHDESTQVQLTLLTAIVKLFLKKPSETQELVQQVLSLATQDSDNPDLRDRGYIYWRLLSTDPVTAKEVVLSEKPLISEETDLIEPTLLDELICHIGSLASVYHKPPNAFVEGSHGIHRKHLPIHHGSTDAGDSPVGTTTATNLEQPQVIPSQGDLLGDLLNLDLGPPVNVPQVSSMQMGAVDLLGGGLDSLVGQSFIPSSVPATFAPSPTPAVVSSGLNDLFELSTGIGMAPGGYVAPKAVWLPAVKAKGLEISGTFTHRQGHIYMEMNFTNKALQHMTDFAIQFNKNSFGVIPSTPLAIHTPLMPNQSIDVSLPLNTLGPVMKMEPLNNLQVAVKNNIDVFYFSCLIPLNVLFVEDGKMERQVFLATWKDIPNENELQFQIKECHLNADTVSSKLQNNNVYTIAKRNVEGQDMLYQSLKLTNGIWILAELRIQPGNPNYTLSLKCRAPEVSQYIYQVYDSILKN
# [12] = cytosolic pH regulators acting via V-ATPase – S. cerevisiae, pHLuorin, HTS validation (AID 504600; in the data active = response above about 15%;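 also: plate controls were DMSO for no effect and reference compound for full effect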); conditions: V-ATPase proton transport, at 10 µM, stronger effect = higher value
# [13] = tested on: anti-desmoglein-3 scFv antibody binding to human DSG3; assay: blockers of pathogenic pemphigus antibody–desmoglein-3 binding – biochemical, validation compound set, bead-based, flow cytometry, pilot screen (AID 588368;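 active = binding below the plate cutoff, the plate median minus 3 SD, with a reading above zero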;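 also: signal is the median channel fluorescence of bead-bound GFP antibody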); conditions: Protein G beads, DSG3-Fc, scFv-GFP binding, at 10 µM, stronger effect = lower value
# [14] = Nile Red efflux blockade in pump-expressing yeast – validation compound set, multiplex, phenotypic, pilot screen (AID 588506;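 active = efflux inhibition above 0.42, the validation set average plus 4 SD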;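 also: Nile Red retained in cells so higher fluorescence means more efflux inhibition; 0 = negative control wells and 1 = enniatin B 25 µM full block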); conditions: S. cerevisiae pump-expressing triplex, Nile Red efflux flow cytometry; at 10 µM; stronger effect = higher value; the pumps come from Candida albicans
# [15] = target: ATP-binding cassette sub-family B member 6 (Homo sapiens) (UniProt Q9NP58); assay: blockers of ABCB6-driven porphyrin uptake – K562-ABCB6 cells, flow cytometry, validation set, pilot screen (AID 588550;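 active = inhibition above the screen-wide mean plus 3 SD, about 51%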;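 also: 0% = DMSO wells and 100% = benzethonium chloride 70 µM positive control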); conditions: K562-ABCB6 porphyrin accumulation, 1 h, at 10 µM, stronger effect = higher value
# ATP-binding cassette sub-family B member 6 (Homo sapiens), sequence (Q9NP58 whole entry, looked up): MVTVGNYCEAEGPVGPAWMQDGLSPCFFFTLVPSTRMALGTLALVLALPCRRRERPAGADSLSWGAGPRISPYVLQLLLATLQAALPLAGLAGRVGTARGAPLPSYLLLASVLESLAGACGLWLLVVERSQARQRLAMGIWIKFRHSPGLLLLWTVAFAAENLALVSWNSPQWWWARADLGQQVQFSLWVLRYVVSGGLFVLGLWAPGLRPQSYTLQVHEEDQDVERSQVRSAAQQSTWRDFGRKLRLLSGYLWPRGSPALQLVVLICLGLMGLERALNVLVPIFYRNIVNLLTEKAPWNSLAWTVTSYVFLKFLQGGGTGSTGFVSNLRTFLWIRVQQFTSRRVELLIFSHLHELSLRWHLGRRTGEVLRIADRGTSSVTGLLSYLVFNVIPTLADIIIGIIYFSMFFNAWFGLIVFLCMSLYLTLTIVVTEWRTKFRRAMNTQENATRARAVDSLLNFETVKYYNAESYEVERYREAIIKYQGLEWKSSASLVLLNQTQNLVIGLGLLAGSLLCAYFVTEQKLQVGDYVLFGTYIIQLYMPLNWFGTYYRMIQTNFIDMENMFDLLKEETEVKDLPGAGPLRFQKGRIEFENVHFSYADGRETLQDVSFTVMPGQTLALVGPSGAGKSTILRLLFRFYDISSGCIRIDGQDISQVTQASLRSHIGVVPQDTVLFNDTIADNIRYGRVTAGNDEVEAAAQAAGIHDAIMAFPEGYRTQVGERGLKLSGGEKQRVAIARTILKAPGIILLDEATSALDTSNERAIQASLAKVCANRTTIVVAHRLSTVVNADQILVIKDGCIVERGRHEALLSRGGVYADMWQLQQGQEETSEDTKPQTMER
# [16] = AML differentiation inducers, ER-HoxA9 marrow cells – cell-based, GFP/MAC1 double positive, flow cytometry, validation set, primary screen (AID 588685;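 active = differentiation response of at least 50%, scaled between solvent and reference control, from cells with both markers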;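 also: compound exposure lasts four days before antibody staining and flow analysis; 0% = DMSO wells and 100% = 5 µM fulvestrant positive control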); conditions: stronger effect = higher value, normalized: vehicle 0, fulvestrant 100
Structure (SMILES),percent of DMSO control GFP [1],GFP response vs DMSO [2],percent response of DMSO control [3],GFP response vs DMSO [4],"GFP response, % of DMSO [5]",double positive events [6],vesicle binding response [6],inhibition [7],superoxide response (% of plate) [8],aptamer binding inhibition [9],response [10],inhibition [11],response [12],binding (% of control) [13],efflux inhibition (fraction of control) [14],inhibition [15],differentiation response [16]
COC(=O)c1ccc(-c2ncc(-c3cccc4ccccc34)o2)cc1,98.2% (inactive),104% (inactive),105% (inactive),125% (inactive),109% (inactive),61.1%,170% (inactive),-29.2% (inactive),97.3% (inactive),-1% (inactive),-17.7% (inactive),21.1% (inactive),-15.9% (inactive),90.5% (inactive),0.17 (inactive),1% (inactive),6.83% (inactive)
Cc1ccc(-n2cc(CNCCN3CCOC3=O)c(-c3ccc(F)cc3)n2)cc1,103% (inactive),107% (inactive),108% (inactive),85% (inactive),96.5% (inactive),59.3%,129% (inactive),9.63% (inactive),109% (inactive),2% (inactive),-24.7% (inactive),-0.44% (inactive),-4.84% (inactive),104% (inactive),-0.36 (inactive),4% (inactive),-1.65% (inactive)
O=C(CCC(=O)NCCO)NCCO,101% (inactive),104% (inactive),97.7% (inactive),108% (inactive),111% (inactive),61.3%,174% (inactive),-1.12% (inactive),95.4% (inactive),7% (inactive),-19.9% (inactive),-1.09% (inactive),-3.85% (inactive),100% (inactive),0.04 (inactive),2% (inactive),-1.05% (inactive)
CCOCCn1c(C(C)O)nc2ccccc21 (stereo not drawn),105% (inactive),96.2% (inactive),111% (inactive),98% (inactive),104% (inactive),62.6%,278% (inactive),20.3% (inactive),89.7% (inactive),1% (inactive),-7.33% (inactive),-8.14% (inactive),4.51% (inactive),95.3% (inactive),0.02 (inactive),-3% (inactive),7.09% (inactive)
CC(=O)Nc1ccc(CN2CCN(C3CCCCC3)C(CCO)C2)cc1 (stereo not drawn),102% (inactive),104% (inactive),101% (inactive),114% (inactive),120% (inactive),62.8%,172% (inactive),-0.27% (inactive),102% (inactive),0% (inactive),-18.9% (inactive),-3.58% (inactive),-1.9% (inactive),111% (inactive),0.12 (inactive),2% (inactive),-10.9% (inactive)
COc1cccc2c1OCC1COc3c(c(=O)n(C)c(=O)n3C)C21 (stereo not drawn),101% (inactive),108% (inactive),99.6% (inactive),130% (inactive),102% (inactive),64.4%,201% (inactive),14.6% (inactive),95% (inactive),-1% (inactive),-9.55% (inactive),59.9% (active),-4.7% (inactive),101% (inactive),0.08 (inactive),2% (inactive),13.6% (inactive)
CN(C(=O)C(Cl)Cl)c1ccc(OC(=O)c2ccco2)cc1,99% (inactive),105% (inactive),97.8% (inactive),98% (inactive),96.8% (inactive),59.3%,90.2% (inactive),-1.49% (inactive),94% (inactive),4% (inactive),5.41% (inactive),15.3% (inactive),-0.32% (inactive),99% (inactive),-0.04 (inactive),7% (inactive),-3.67% (inactive)
CCOC(=O)c1ncn2c1CN(C)C(=O)c1cc(F)ccc1-2,101% (inactive),96.6% (inactive),96.5% (inactive),107% (inactive),105% (inactive),58.4%,200% (inactive),8.29% (inactive),115% (inactive),1% (inactive),3.78% (inactive),-0.66% (inactive),2.2% (inactive),97.7% (inactive),-0.025 (inactive),0% (inactive),7.13% (inactive)
CN(C)c1ccc(Nc2c3c4c(cccc4n(C)c2=O)C(=O)c2ccccc2-3)cc1,99.3% (inactive),108% (inactive),111% (inactive),126% (inactive),108% (inactive),60.5%,195% (inactive),-0.27% (inactive),71% (inactive),0% (inactive),-25.2% (inactive),16.7% (inactive),-0.9% (inactive),93.8% (inactive),-0.17 (inactive),3% (inactive),-9.91% (inactive)
CN(C)CCCN1c2ccccc2Sc2ccccc21,98.1% (inactive),102% (inactive),99.6% (inactive),107% (inactive),120% (inactive),61.4%,202% (inactive),44% (inactive),96.9% (inactive),-3% (inactive),0.87% (inactive),7.22% (inactive),-5.2% (inactive),102% (inactive),-0.09 (inactive),8% (inactive),23.6% (inactive)
CN1CCc2c(n(CC(O)CN(CCO)CCO)c3ccccc23)C1=O (stereo not drawn),92.6% (inactive),143% (active),97.9% (inactive),82% (inactive),99.6% (inactive),52.3%,195% (inactive),-9.06% (inactive),100% (inactive),0% (inactive),-17.4% (inactive),13.6% (inactive),-1.82% (inactive),104% (inactive),0.09 (inactive),8% (inactive),-9.83% (inactive)
CC(=O)N[C@@H](CS)C(=O)O,101% (inactive),111% (inactive),95.8% (inactive),131% (inactive),101% (inactive),64.2%,159% (inactive),-3.16% (inactive),89.1% (inactive),5% (inactive),7.69% (inactive),-18.7% (inactive),0.13% (inactive),104% (inactive),-0.03 (inactive),19% (inactive),7.2% (inactive)
COc1cc(CNc2ccc(C)c(C)c2)cc(OC)c1OC,99% (inactive),108% (inactive),107% (inactive),113% (inactive),111% (inactive),60.3%,256% (inactive),6.55% (inactive),90.2% (inactive),0% (inactive),-29.1% (inactive),16.2% (inactive),-0.73% (inactive),101% (inactive),0 (inactive),-8% (inactive),-16.8% (inactive)
O=C(CN1C(=O)/C(=C/c2cccc(Br)c2)SC1=S)Nc1cccnc1,101% (inactive),105% (inactive),101% (inactive),109% (inactive),109% (inactive),58.9%,59.7% (inactive),-19.9% (inactive),102% (inactive),0% (inactive),-8.62% (inactive),-4.86% (inactive),4.59% (inactive),99% (inactive),-0.41 (inactive),-10% (inactive),2.74% (inactive)
S=C(NCCOCCOCCNC(=S)Nc1ccccc1)Nc1ccccc1,98.6% (inactive),103% (inactive),86.3% (inactive),108% (inactive),97.4% (inactive),64.8%,250% (inactive),-22.3% (inactive),134% (inactive),3% (inactive),2.38% (inactive),-17% (inactive),6.24% (inactive),99.9% (inactive),0.55 (active),4% (inactive),5.6% (inactive)
COc1ccc(Br)cc1C(=O)Nc1ccc(C(=O)O)cc1,107% (inactive),105% (inactive),88.4% (inactive),127% (inactive),68.8% (inactive),63.9%,240% (inactive),-0.45% (inactive),97.6% (inactive),3% (inactive),-0.63% (inactive),-7.7% (inactive),1.41% (inactive),96.3% (inactive),-0.04 (inactive),-4% (inactive),5.13% (inactive)
O=C(O)c1ccc(N2C(=O)/C(=C\c3ccccc3)N=C2c2ccccc2)cc1,103% (inactive),106% (inactive),99.7% (inactive),110% (inactive),98% (inactive),58.6%,120% (inactive),-5.11% (inactive),111% (inactive),2% (inactive),-17.4% (inactive),-10.8% (inactive),-0.35% (inactive),98.1% (inactive),-0.2 (inactive),-15% (inactive),-0.18% (inactive)
NS(=O)(=O)c1cc(C2(O)NC(=O)c3ccccc32)ccc1Cl (stereo not drawn),101% (inactive),117% (inactive),115% (inactive),78.7% (inactive),89.6% (inactive),58.2%,252% (inactive),-16.8% (inactive),110% (inactive),-6% (inactive),-3.96% (inactive),-17.4% (inactive),1.36% (inactive),105% (inactive),-0.13 (inactive),9% (inactive),4.09% (inactive)
O=C(O)C1CSC(c2ccc3c(c2)OCO3)N1 (stereo not drawn),93.9% (inactive),121% (inactive),101% (inactive),78.7% (inactive),90.3% (inactive),61.8%,197% (inactive),-7.12% (inactive),86.1% (inactive),3% (inactive),-4.07% (inactive),-4.96% (inactive),0.02% (inactive),105% (inactive),-0.2 (inactive),9% (inactive),-4.91% (inactive)
